Screening results (PubChem BioAssay)
CBFb RUNX1 block: CBF-beta/RUNX1 interaction disruption | AlphaScreen CBFb-His/RUNX1-biotin binding, biochemical | 230,000 tested, under 10 active | AID 1477 | Q01196+Q13951 | Potency, µM (top dose mostly 59.8 µM), inactives show at the highest dose activity, negative = inhibition, most hits filed as inhibitors; further: % of control where 0% means no effect
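AlphaScreen proximity signal reports loss of binding between His-tagged CBF-beta and biotin-labelled RUNX1, each at 30 nM. Proteins are pre-associated for 20 minutes, compounds added for 15 minutes, then beads for 90 minutes, all at ambient temperature.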
ALDH1A1 inh: blocks purified human ALDH1A1 activity | 220,000 compounds, 7.3% hits | P00352 | Potency, µM (series often up to 75.3 µM), inactives show top-dose activity, negative = inhibition, hits mostly inhibitors | AID 1030 | Purified ALDH1A1, NADH fluorescence, propionaldehyde substrate; active means well fitted inhibition curve with a large enough effect, not every such curve was filed as active; inconclusive means small, poorly fitted or top-dose-only effect, or another doubt; inactive means no such curve, though single readings can be large or run the other way;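 further: potency means the concentration at half of the fitted maximal effect; plate controls were no enzyme wells and a reference inhibitor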
Target sequence (P00352 whole entry, looked up): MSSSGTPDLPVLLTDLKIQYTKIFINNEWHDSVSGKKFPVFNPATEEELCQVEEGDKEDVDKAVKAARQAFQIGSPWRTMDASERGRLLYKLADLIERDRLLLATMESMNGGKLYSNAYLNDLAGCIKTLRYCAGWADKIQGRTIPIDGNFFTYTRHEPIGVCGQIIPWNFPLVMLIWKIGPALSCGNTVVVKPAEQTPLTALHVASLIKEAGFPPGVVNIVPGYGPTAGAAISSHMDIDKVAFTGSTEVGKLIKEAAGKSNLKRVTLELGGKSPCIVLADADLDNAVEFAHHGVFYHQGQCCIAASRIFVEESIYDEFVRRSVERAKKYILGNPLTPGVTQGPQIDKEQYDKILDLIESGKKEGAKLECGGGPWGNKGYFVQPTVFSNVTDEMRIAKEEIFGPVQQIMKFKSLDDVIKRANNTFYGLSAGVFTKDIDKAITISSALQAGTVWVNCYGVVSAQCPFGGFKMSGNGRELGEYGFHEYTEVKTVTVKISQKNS
PNC inhibitor: perinucleolar compartment assembly inhibition; PC3M PTB-GFP, PNC prevalence imaging, 16 h; hits give low values; activity change (PNC), negative = inhibition, % at 10 µM; 140,000 compounds, 3.1% hits;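 active means readout at or below -70, meaning at least 70% loss of cells showing the perinucleolar compartment, a nuclear body marking cancer cells; inconclusive means readout between -30 and a set limit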;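 further: plate controls were DMSO wells for no effect and camptothecin positive control wells for full effect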
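Read-out is percentage of cells bearing a perinucleolar compartment, from automated 20x imaging of fixed, Hoechst-stained PC3M PTB-GFP cells. Cells were seeded 4 h, then exposed 16 h to compound (23 nl of library stock) in duplicate plates.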
HTT ATP protect: cytoprotection in Huntington HTT-Q103 PC12 cell model | PC12 HTT-Q103 induced, cytoprotection, ATP luminescence, 40 h | Potency, µM (top dose mostly 56.4 µM), for inactives: cytoprotection (ATP increase), actives largely listed as activators | 230,000 compounds, 0.14% hits | AID 1471; further: potency means the concentration at half of the fitted maximal effect; % of control where 0% means no effect; nearly all actives have a fitted effect of over 45% in size
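Compounds added alongside 100 nM tebufenozide, which induces toxic Q103 huntingtin exon 1-GFP in stable PC12 cells; surviving cells quantified by luminescent ATP measurement. Medium: phenol red-free DMEM, 5% equine and 5% calf serum.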
HPGD block: inhibitors of human 15-hydroxyprostaglandin dehydrogenase (HPGD); P15428; AID 894; Potency, µM, for inactives: top-dose activity change, negative = inhibition, most hits filed as inhibitors; purified HPGD, NADH fluorescence kinetic, PGE2 substrate; 150,000 compounds, 4.3% hits; active means well fitted inhibition curve with a large enough effect, not every such curve was filed as active; inconclusive means small, poorly fitted or top-dose-only effect, or another doubt; inactive means no such curve, though single readings can be large or run the other way; further: potency means the concentration at half of the fitted maximal effect; on the % scale 0 is the no-effect control and ±100 the full control effect
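20 nM HPGD preincubated 15 min at room temperature with compound in 50 mM Tris-HCl pH 8, 0.01% Tween 20. Started with 1 mM NAD+ and 30 uM prostaglandin E2; NADH fluorescence (360/450 nm) read 5 times over 30-s intervals, last minus first.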
HTT aggregate: inhibitors of mutant huntingtin aggregate formation in PC12 cells; PC12 HttQ103-GFP aggregates, Acumen cytometry, 40 h; Potency, µM (top dose mostly 46.1 µM), for the others: at the highest dose activity change, negative = inhibition, hits mostly inhibitors; 220,000 compounds, 1.1% hits; AID 1688; further: potency means the concentration at half of the fitted maximal effect; on the % scale 0 is the no-effect control and ±100 the full control effect; nearly all actives have a fitted effect of over 60% in size
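PC12 cells stably carrying ecdysone-inducible HTT exon 1 Q103–GFP were induced with tebufenozide (100 nM final) and treated with library compounds in titration. GFP aggregates in lysates were counted by laser scanning cytometry.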
The depositor's hits bear a star; ? = inconclusive; . = not tested or not shown; [ ] = remark or other dose. In the library only some 11% were active in any assay of this set; here they are far more common. Unless noted, the call rests on the fitted dose curve; in most records, active means well fitted curve in the direction sought with a large enough effect; inconclusive means small, poorly fitted or top-dose-only effect, or another doubt; inactive means no such curve, though single readings can be large; an effect the other way counts as inactive or inconclusive.

SMILES | CBFb RUNX1 block | ALDH1A1 inh | PNC inhibitor | HTT ATP protect | HPGD block | HTT aggregate
CN1C(=O)CC[C@@H]1c1cccnc1 | 9%[21.7 µM] | -5%[20.9 µM] | . | 10% | -6% | .
O=C(COc1ccc2oc(-c3ccccc3)cc(=O)c2c1)Nc1ccccc1 | 3% | 7% | -112* | -2%[10 µM] | -14% | -13%
COC(=O)[C@@H](NC(=O)Nc1ccc(C(C)=O)cc1)C(C)C | 1% | 2% | 87 | 10%[0.074 µM] | -14% | -3%
CCn1nc(C(=O)Nc2ccc(S(=O)(=O)Nc3nccs3)cc2)c2ccccc2c1=O | 0% | 28µM* | 22 | -11%[10 µM] | -21% | -1%
CC(=O)Nc1nc2ccccc2n1Cc1ccc(Cl)cc1 | 10% | . | . | -5%[10 µM] | . | -26%[9.22 µM]
c1ccc(-c2nnc3sc(CN4CCc5ccccc54)cn23)cc1 | -3% | ? | 143 | -5% | 11µM* | 22%
CCC(C)C(N)C(=O)O (stereo not drawn) | . | . | . | 5% | . | -1%
CC1=C(C(N)=O)N2C(=O)[C@@H](NC(=O)Cc3ccccc3)C2SC1 (stereo partly drawn) | 7% | ? | . | 8% | -10% | .
O=C(CCn1c(=O)sc2ccccc21)NCc1ccc2c(c1)OCO2 | -2% | ? | -119* | -23%[10 µM] | -9% | 21%
COc1ccc(Oc2ncc3nc(-c4cccc(C#N)c4)c(=O)n(CCC#N)c3n2)cc1 | . | ? | . | -15% | . | .
O=C(COc1ccccc1Br)NCc1ccco1 | 0% | ? | -24 | -29% | 25µM* | -7%
CCCCNC(=O)CCCn1c(=S)[nH]c2cc3c(cc2c1=O)OCO3 | 5% | 5% | ? | -1%[0.074 µM] | 16µM* | 7%
O=C(NCCc1ccc([N+](=O)[O-])cc1)c1ccccc1 | 2% | . | . | 0%[10 µM] | . | -3%[9.22 µM]
Cc1cccc(C)c1Nc1nnc(SCc2nc3ccccc3c(=O)[nH]2)s1 | -12% | -4% | -118* | . | -10% | -24%
O=C(Nc1nnc(CC(=O)N2CCCC2)s1)c1cnccn1 | . | . | . | -14%[10 µM] | . | .
CC(C)n1c(O)c(N=NC(=O)C2COc3ccccc3O2)c2ccccc21 (stereo not drawn) | -9% | ? | . | 7%[10 µM] | . | 16%[9.22 µM]
COc1ccccc1C(=O)N1c2ccccc2Sc2ccccc21 | 5% | 2% | -26 | . | -2% | 0%
CC(C)(C)OC(=O)NCC(=O)Oc1cc2oc(=O)cc(-c3ccccc3)c2cc1Cl | 19% | 25µM* | ? | -20%[10 µM] | ? | 4µM*
COc1ccc(NS(=O)(=O)c2ccc3oc(SC4CCOC4=O)nc3c2)cc1 (stereo not drawn) | 0% | 0.56µM* | 14 | 21% | 32µM* | -13%
COc1ccc(CCCc2nnc(SCC(=O)Nc3ccccc3F)o2)cc1 | 1% | ? | . | -16% | . | -6%
O=C(NCc1ccccc1C(F)(F)F)C1CC(c2ccccc2[N+](=O)[O-])=NO1 (stereo not drawn) | 2% | -4% | -15 | -3% | -12% | -5%
Cc1ccc(SC2CC(=O)N(c3ccc4c(c3)OCCO4)C2=O)cc1 (stereo not drawn) | 7% | 2.5µM* | . | ? | . | 22%
Cc1ccc(C2C3=C(CCCC3=O)Nc3[nH]c(=S)[nH]c(=O)c32)cc1 (stereo not drawn) | 0% | ? | 6 | -16% | 10µM* | -7%
CN(C)c1nc2c(Br)c(Br)c(Br)c(Br)c2[nH]1 | -1% | -12% | . | . | -19% | .
CCOC(=O)CNC(=O)c1cc(C)oc1C | -2% | 0.063µM* | 0 | -17% | -12% | 4%
SMILES | CBFb RUNX1 block | ALDH1A1 inh | PNC inhibitor | HTT ATP protect | HPGD block | HTT aggregate
S=C1SCN(C2CCCCCCCCCCC2)CN1C1CCCCCCCCCCC1 | . | 0%[13.5 µM] | . | 1%[10 µM] | -5% | .
COc1cc(-c2cc(N)n(S(=O)(=O)c3ccccc3)n2)cc(OC)c1OC | -3% | 5% | -8 | -59% | -14% | 5%
Clc1ccc(CN2CCN(/N=C/c3ccco3)CC2)cc1 | -3% | ? | . | 9% | . | -1%
CCCN=C(N)NCCC[C@H](N)C(=O)O | 11%[21.7 µM] | -4% | . | ? | -7% | .
O=c1cnc2cncnc2n1Cc1ccccc1 | . | 4µM* | . | -241% | . | .
COc1ccccc1NC(=O)c1ccc(NC(=O)COC(=O)C(C)C)cc1 | 2% | 0.89µM* | 7 | -21%[1.9 µM] | -4% | ?
